Screening results (PubChem BioAssay)
An excerpt weighted towards active compounds, which were near 10% of everything screened.
JMJD2A Tudor: inhibitors of human JMJD2A Tudor domain | Potency, µM (top dose mostly 114 µM), inactives show top-dose activity change, negative = inhibition, most hits filed as inhibitors | AID 504339 | AlphaScreen JMJD2A-Tudor / H3K4me3 peptide binding | O75164 | actives 4.4% (n = 390,000); also: % is scaled to controls: 0 for no effect and ±100 for the full control effect; nearly all actives have a fitted effect of over 50% in size
BAZ2B inh: BAZ2B (human) inhibition; Q9UIF8; AlphaScreen BAZ2B-H3K14Ac peptide displacement; Potency, µM (titrated, usually from 114 µM), without a hit: top-dose activity change, negative = inhibition, usual class: inhibitors; actives 4.4% (n = 360,000); also: % is scaled to controls: 0 for no effect and ±100 for the full control effect; nearly all actives have a fitted effect of over 60% in size
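Protein-peptide AlphaScreen: BAZ2B 50 nM, b-H3K14Ac 50 nM, 1x PBS pH 7.4 + 0.01% Tween-20. Preincubation 30 min RT; cpd 30 min RT (top 110 uM); beads 20 min RT, light-protected.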
G9a block: inhibitors of human histone lysine methyltransferase G9a | actives 8.8% (n = 350,000) | G9a H3K9 monomethylation, AlphaScreen, 2 h | Potency, µM (doses to about 102 µM), for inactives: top-dose activity, negative = inhibition, usual class: inhibitors | Q96KQ7; also: % is scaled to controls: 0 for no effect and ±100 for the full control effect; nearly all actives have a fitted effect of over 75% in size
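Methyltransferase reactions run at room temperature for 2 h (20 nM enzyme, 500 nM biotin-H3K9 peptide, 20 uM SAM) after a 15 min compound preincubation; product detected by AlphaScreen beads and anti-H3K9me1 antibody.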
GLS inhibitor: blocks human kidney-isoform glutaminase activity | actives 0.21% (n = 410,000) | Potency, µM (top dose mostly 45.5 µM), inactives show at the highest dose activity change, negative = inhibition, actives largely listed as inhibitors | GLS enzymatic activity, qHTS titration | O94925; also: % is scaled to controls: 0 for no effect and ±100 for the full control effect
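Coupled fluorescence readout: glutamate oxidase/HRP/Amplex Red detect glutamate formed by hKGA from L-glutamine (1 mM solution added). Buffer 45 mM KH2PO4 pH 8.2, 0.02% Tween-20; reads at t0 and 30 min RT.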
L3MBTL1 block: blocks human L3MBTL1; Potency, µM (top dose mostly 57.1 µM), inactives show at the top dose activity, negative = inhibition, usual class: inhibitors; AlphaScreen L3MBTL1–H3K9me1 peptide binding; Q9Y468; actives 0.66% (n = 230,000); also: % is scaled to controls: 0 for no effect and ±100 for the full control effect; nearly all actives have a fitted effect of over 60% in size
Target sequence (Q9Y468 whole entry, looked up): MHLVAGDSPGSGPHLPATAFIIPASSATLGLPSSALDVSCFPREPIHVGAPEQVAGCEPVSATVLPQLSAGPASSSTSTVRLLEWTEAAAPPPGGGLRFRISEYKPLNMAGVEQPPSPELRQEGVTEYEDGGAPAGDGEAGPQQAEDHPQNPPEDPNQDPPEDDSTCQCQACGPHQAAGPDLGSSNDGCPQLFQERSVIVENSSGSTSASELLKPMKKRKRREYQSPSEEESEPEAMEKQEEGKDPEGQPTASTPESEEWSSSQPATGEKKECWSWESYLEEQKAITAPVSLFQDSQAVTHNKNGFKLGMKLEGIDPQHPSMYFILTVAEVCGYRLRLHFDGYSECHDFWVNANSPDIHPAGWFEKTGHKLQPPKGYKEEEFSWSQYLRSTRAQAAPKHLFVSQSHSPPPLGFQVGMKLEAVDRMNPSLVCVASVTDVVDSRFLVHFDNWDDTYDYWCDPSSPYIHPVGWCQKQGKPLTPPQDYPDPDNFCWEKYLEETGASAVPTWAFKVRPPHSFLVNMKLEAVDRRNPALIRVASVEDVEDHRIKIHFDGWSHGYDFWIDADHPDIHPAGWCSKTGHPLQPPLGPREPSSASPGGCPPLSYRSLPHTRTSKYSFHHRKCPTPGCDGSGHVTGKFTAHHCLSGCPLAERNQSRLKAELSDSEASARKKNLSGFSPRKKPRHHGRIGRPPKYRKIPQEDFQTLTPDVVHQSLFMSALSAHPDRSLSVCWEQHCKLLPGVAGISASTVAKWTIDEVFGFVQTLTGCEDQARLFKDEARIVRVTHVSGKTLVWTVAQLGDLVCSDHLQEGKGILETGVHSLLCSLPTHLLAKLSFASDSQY
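AlphaScreen proximity signal between nickel-chelate acceptor and streptavidin donor beads (final 10 ug/mL) reports binding of 50 nM L3MBTL1 to 75 nM biotin-H3 K9me1 peptide; complex incubated with compounds 30 min at room temperature; cefsulodin titration as control.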
HP1b chromo inh: HP1-beta chromodomain-methylated histone interaction inhibition; AlphaScreen HP1-beta / biotin-H3K9me3 peptide binding; AID 540317; actives 0.56% (n = 390,000); Potency, µM (titrated, usually from 114 µM), without a hit: at the highest dose activity change, negative = inhibition, actives largely listed as inhibitors; also: nearly all actives have a fitted effect of over 70% in size
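Compound inhibition of the preformed complex between 50 nM HP1-beta and 50 nM biotinylated H3K9me3 peptide was read by AlphaScreen. Buffer was PBS pH 7.4 with 0.01% Tween-20. Incubations ran 30 min at room temperature, with 10 ug/mL donor/acceptor beads.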
Starred values were filed as active, the others as inactive; ? = inconclusive; . = not tested or not shown; [ ] = dose if it differs, or a comment. Calls follow the shape of the dose curve; as a rule, active = well fitted curve in the direction sought with a large enough effect; inconclusive = small, poorly fitted or top-dose-only effect, or another doubt; inactive = no such curve, though single readings can be large; an effect the other way counts as inactive or inconclusive. Potency is read from the fitted curve at half-maximal effect.

SMILES	JMJD2A Tudor	BAZ2B inh	G9a block	GLS inhibitor	L3MBTL1 block	HP1b chromo inh
CC(NC(=O)CN1C(=O)COc2ccc(S(=O)(=O)N3CCCCCC3)cc21)c1ccccc1 (stereo unspecified)	-8.8%	-13.8%	-6.7%[59 µM]	0.3%	.	16.9%
Oc1ccc(O)c(Cc2nc3ccccc3s2)c1	12.6µM*	?	10µM*	?	?	20µM*
COc1cc(-c2nc(=S)[nH][nH]2)cc(OC)c1OC	3.55µM*	50.1µM*	0.562µM*	-29.1%	10.2%	?
CC(=O)c1ccc(NC(=S)Nc2ccc(N3CCOCC3)cc2)cc1	-5.8%	-26.8%	44.7µM*	?	-19.3%	-17.0%
Cc1cn2c(=O)cc(COc3cccc(NC(=O)c4ccccc4C)c3)nc2s1	-13.6%	-1.4%	-22.3%[59 µM]	8.5%	.	30.2%
CC1CCN(S(=O)(=O)c2nnc(NC(=O)c3ccc(C(C)C)cc3)s2)CC1	?	?	14.1µM*	5.3%	.	-17.3%
CCOC(=O)c1c(NC(=O)C2CCCCC2C(=O)O)sc2c1CCCCC2 (stereo unspecified)	-26.8%	?	-45.0%	3.5%	8.1%[11.4 µM]	-1.8%
COc1ccc(NC(=O)c2c(C)oc3ccc(O)c(CN4CCC(C)CC4)c23)cc1Cl	?	?	-36.3%[59 µM]	16.1%	.	-10.9%
Cc1ccc(S(=O)(=O)Nc2cc(C(C(=O)OC(C)C)C(=O)C(F)(F)F)c(O)c3ccccc23)c(C)c1 (stereo unspecified)	-28.6%	?	39.8µM*	?	-6.8%	-10.6%
O=c1c2ccccc2cnn1Cc1n[nH]c(=S)n1-c1ccccc1Cl	31.6µM*	-29.5%	4.47µM*	4.9%	6.4%	39.7%
COc1ccc(NC(=O)c2c(C)oc3ccc(O)c(CN4CCN(Cc5ccccc5)CC4)c23)cc1Cl	?	-36.3%	?	4.1%	.	-9.1%
CCOC(=O)C1CCCN(C(=O)C2CCN(S(=O)(=O)c3c(C)noc3/C=C/c3ccc(C)cc3)CC2)C1 (stereo unspecified)	-24.0%	-17.6%	-4.1%[59 µM]	-3.4%	.	22.4%[57 µM]
CCOCCCNC(=O)c1ccc(N2CCCC2)c(NS(=O)(=O)c2ccc(C)cc2)c1	-29.0%	9.4%	?	1.0%	.	34.1%
CN(N)c1ccc2c(C(F)(F)F)cc(C(F)(F)F)nc2n1	?	?	35.4%	-20.2%	.	-15.4%
Cc1c(C)c2c(c(C)c1O)CCC(C)(C(=O)O)O2 (stereo unspecified)	-2.2%	4.9%	14.1µM*	41.3%	-11.1%	19.3%
Cc1ccc(/C=C2/NC(=O)N(Cc3ccccc3)C2=O)o1	?	-30.7%	?	-1.5%	-1.8%	-22.4%
CCOCCCN(Cc1cc2cc(C)cc(C)c2[nH]c1=O)C(=O)N(CC)CC	8.8%	6.0%	-7.3%[59 µM]	0.6%	4.3%	15.2%
COc1ccc(OC)c(Nc2nc(NCc3ccco3)c3ccccc3n2)c1	50.1µM*	39.8µM*	?	5.0%	-10.4%	?
O=c1n(Cc2ccc([N+](=O)[O-])cc2)c2ccccc2c2nc(-c3ccccc3)nn12	-17.0%	-22.2%	5.3%[59 µM]	-9.6%	.	16.9%
O=[N+]([O-])c1ccc(/C=C/C2=NN(c3ccccc3)C(c3ccco3)C2)cc1 (stereo unspecified)	?	50.1µM*	22.4µM*	-13.2%	-12.6%	-19.8%[57 µM]
O=[N+]([O-])c1cccc(/C=N/n2c(C3CCCCC3)n[nH]c2=S)c1	?	10.3%	1.58µM*	-8.8%	-2.5%	7.9%
COC(=O)c1ccc(NC(=S)NC(=O)c2c(Cl)cnn2C)cc1	-11.9%	-27.8%	?	-8.5%	-40.7%	10.5%
CC(=O)N/N=C/c1cc(C)n(-c2ccc(Br)cc2)c1C	-23.8%	?	?	-3.7%	-15.3%	-1.9%
OCCN(CCO)c1ncnc2c1sc1nc(N3CCOCC3)c3c(c12)CCCC3	-24.1%	-12.2%	-50.8%	1.7%	0.7%	-8.7%
CN(C)C(=S)Nc1ccc(N2CCOCC2)cc1	-3.7%	-1.1%	.	38.2%	5.4%	47.4%
SMILES	JMJD2A Tudor	BAZ2B inh	G9a block	GLS inhibitor	L3MBTL1 block	HP1b chromo inh
COc1ccc(-c2noc(-c3cccnc3NCc3ccco3)n2)cc1	2.3%	-26.3%	?	-4.0%	.	58.9%
COC(=O)CSc1nc(SC)nc2c1sc1nc(-c3ccco3)c3c(c12)CC(C)(C)OC3	2.8%	.	.	-22.1%	.	21.4%
O=c1c(S(=O)(=O)c2ccccc2)cn(Cc2cccc(F)c2)c2cc(N3CCOCC3)c(F)cc12	-11.6%	-9.7%	-1.6%[59 µM]	15.3%	.	21.0%
COc1ccc(-c2cc(-c3nc4ccccn4c3NCc3ccccc3)ccc2OC)cc1	31.6µM*	.	.	13.8%	?	?
CCC1CN(C(=O)N2CCC(C(=O)NCc3ccc(C)o3)CC2)c2cc(C)ccc2O1 (stereo unspecified)	-26.4%	-22.9%	44.7µM*	-11.2%	.	22.1%
Cc1ccc(CNC(=O)c2ccc3c(c2)N(Cc2ccccc2Cl)C(=O)CS3)cc1	8.2%	-0.5%	4.0%[59 µM]	3.7%	.	23.9%
CN(C)C(=O)/N=N/C(=O)N(C)C	.	.	2.67µM*	.	.	.
COc1ccc(CNC(=O)c2cc3cccc4c3n2CC(C)S4)cc1 (stereo unspecified)	12.4%	2.9%	?	-2.8%	.	90.7%
CCOc1ccc(NC(=O)c2ccc(NC(=O)N3CCSc4ncccc43)cc2)cc1	12.1%	-2.3%	-3.5%[59 µM]	1.6%	.	27.9%
O=C(c1ccccc1)N1CCN(CC(O)Cn2ccc3ccccc32)CC1 (stereo unspecified)	?	56.2µM*	11.2µM*	9.0%	.	?
COc1cc(/C=N/n2c(C3CCCCC3)n[nH]c2=S)cc(OC)c1O	2.82µM*	-18.3%	2µM*	8.7%	.	?
Cc1ccc(CN2C(=O)N(c3ccc(F)cc3)C(=O)C2CC(=O)Nc2ccc(Cl)cc2)cc1 (stereo unspecified)	-6.0%	0.8%	10.4%[59 µM]	-7.0%	.	47.9%
Cc1ccc2c(c1)NC(=O)C(CC(=O)NCCCN1CCCC1)O2 (stereo unspecified)	-25.4%	-5.7%	-5.5%	2.0%	.	39.1%
Cc1cccc(-c2nnn3c2nc(NCc2ccccc2)c2ccccc23)c1	-14.2%	0.2%	5.5%[59 µM]	2.4%	.	31.3%
COc1ccc(C2C(C(C)=O)=C(C)N=c3s/c(=C\c4ccco4)c(=O)n32)c(OC)c1 (stereo unspecified)	31.6µM*	.	11.2µM*	.	?	?
c1ccc(-c2csc(Nc3ccc4c(c3)OCO4)n2)cc1	.	.	.	10.9%	.	.
CCC(C)N(C(=O)COC(=O)c1nc2nc(C)cc(C)n2n1)C1CCS(=O)(=O)C1 (stereo unspecified)	-1.4%	-4.1%	15.8µM*	3.9%	7.1%	27.7%
CCC1(C)Cc2sc3c(=O)[nH]c(=S)[nH]c3c2CO1 (stereo unspecified)	-10.5%[11.4 µM]	?	3.55µM*	-26.8%	.	-1.0%
